Bioassay records as filed in PubChem.
HCMV antiviral: human cytomegalovirus inhibition | AID 1259415 | 4.5% of 410,000 active | HFF cells, HCMV-luciferase reporter, 72 h; hits give low values | activity change, negative = inhibition, % at 57.5 µM; in the data active = activity change below about -60%; inconclusive = no clear call, values can overlap the other calls; inactive = above about -39%; note: % is set by controls: 0 for no effect and ±100 for the full control effect
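Screen run at 2 compound doses on HFFs infected with reporter HCMV, MOI 1 PFU/cell. Luciferase activity from cell lysates at 72 h post infection gave inhibition relative to buffer-only and Salinomycin wells.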
Pf growth 96h: P. falciparum growth inhibition at 96 hour, primary screen for plastid delayed-death inhibitors. Potency, µM (top dose mostly 28.7 µM), for inactives: at the top dose activity change, negative = inhibition, most hits filed as inhibitors. 6.9% of 320,000 active. P. falciparum luciferase reporter growth, 96 h; note: potency is the fitted concentration of half-maximal effect; % is set by controls: 0 for no effect and ±100 for the full control effect
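Compounds incubated with erythrocytes infected by luciferase-expressing P. falciparum (2% hematocrit, 0.05% parasitemia final) for 96 hours, 37 C in 5% CO2. Growth inhibition scored as decreased luciferase luminescence.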
Sm TGR inh: blocks Schistosoma mansoni thioredoxin glutathione reductase | purified TGR, DTNB reduction, TNB absorbance 405 nm | Potency, µM (series often up to 114 µM), for the others: at the top dose activity change, negative = inhibition, hits mostly inhibitors | 3% of 360,000 active; note: potency is the fitted concentration of half-maximal effect; % is set by controls: 0 for no effect and ±100 for the full control effect; nearly all actives have a fitted effect of over 60% in size
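TGR 20 nM + NADPH 100 uM (dispensed conc.), cpd preinc 15 min RT; start with NADPH (500 uM addition) then DTNB (15 mM addition). Kinetic TNB absorbance, 405 nm filter. Four-parameter Hill fit across titration.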
HCV inhibitor: blocks hepatitis C virus. Huh7.5.1 HCVcc-Cre infection, luciferase reporter, 44 h. Potency, µM (titrated, usually from 41.8 µM), without a hit: at the highest dose activity change, negative = inhibition, hits mostly inhibitors. 3.4% of 340,000 active. AID 651820; note: potency is the fitted concentration of half-maximal effect; % is set by controls: 0 for no effect and ±100 for the full control effect
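1,000 cells/well; 4 h culture; + compound; + HCVcc-Cre (~0.5 moi); 44 h; luciferase substrate, RT 15 min; read 15 sec.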
SARS PLP yeast: SARS-CoV PLP inhibition in yeast; S. cerevisiae expressing SARS-CoV PLpro, growth rescue; Potency, µM (top dose mostly 32.9 µM), for the others: top-dose activity, positive = growth rescue, hits mostly activators; 0.19% of 330,000 active; calls by dose curve; note: potency is the fitted concentration of half-maximal effect; 0% is about no effect; nearly all actives have a fitted effect of over 55% in size
Pf growth 48h: inhibits P. falciparum growth in the first generation, 48 h; Potency, µM (doses to about 28.7 µM), for inactives: at the top dose activity change, negative = inhibition, usual class: inhibitors; 5.9% of 310,000 active; P. falciparum luciferase growth in erythrocytes, 48 h; AID 504832; note: potency is the fitted concentration of half-maximal effect; % is set by controls: 0 for no effect and ±100 for the full control effect
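Read-out is firefly luciferase luminescence from an integrated reporter in P. falciparum, so falling signal marks reduced parasite growth. Infected erythrocytes were at 2% hematocrit and 0.1% parasitemia (final) in Albumax-supplemented RPMI 1640.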
* marks the source's active call; other numbers are inactive results; ? = inconclusive; · = not tested or not shown; [ ] = remark or other dose. In the library only some 15% were active in any assay of this set; here they are far more common. Unless noted, calls come from the whole dose curve; as a rule, active = well fitted curve in the direction sought with a large enough effect; inconclusive = small, poorly fitted or top-dose-only effect, or another doubt; inactive = no such curve, though single readings can be large; an effect the other way counts as inactive or inconclusive.

SMILES	HCMV antiviral	Pf growth 96h	Sm TGR inh	HCV inhibitor	SARS PLP yeast	Pf growth 48h
CCOC(=O)N1CCC(N2Cc3cccc(C(=O)NCc4ccc5c(c4)OCO5)c3C2=O)CC1	7.8	?	8.4%	?	-0.1%	7.38µM*
CC(C)CSc1nnc2c3ccccc3n(C)c2n1	410.2	6.57µM*	-1.4%	-0.5%	-6.2%	122.3%
Cn1nnc2c(N3CCCCC3)ncnc21	-9.8	·	57.2%	·	·	·
CCOC(=O)c1ccc(S(=O)(=O)Nc2cc(C(=O)O)ccc2Cl)cc1	-3.9	10.4%	-7.4%	12.3%	3.7%	-2.4%
CCOc1ccc(C(=O)OC2CCCN(C)C2)cc1 (stereo not drawn)	-8.0	10.4µM*	-25.1%	-1.7%	1.4%	-6.1%
CCOc1[nH]n(-c2ccccc2)c(=O)c1C=Nc1ccccc1	?	3.7µM*	-0.1%	-9.7%	-3.0%	-0.7%
C=CCn1c(SCc2nc3c(c(=O)[nH]c(=O)n3CCCC)n2CCC)nnc1-c1ccccc1	-10.0	·	2.5%	1.8%	1.8%	8.28µM*
O=C(CSc1nc(-c2ccccc2)cc(C(F)(F)F)n1)NCc1ccco1	14.3	·	22.4%	?	-6.4%	-11.9%
C=CCn1c(CSc2nc3ccccc3s2)nnc1SCC(=O)NCc1cccnc1	-4.8	28.2%	-21.2%	14.2%	12.9%	?
CC(=O)N1CCc2c(sc3c2c(=O)n(-c2ccccc2C)c(=O)n3CC(=O)Nc2ccccc2)C1	27.5	·	-11.1%	·	·	·
COc1cc2c(cc1OC)[C@@H]1N(C)c3ccccc3[C@@]13CCN(S(=O)(=O)C(F)(F)F)C3=C2	13.2	·	·	·	·	·
CCOC(=O)c1c(C)oc2ncnc(Nc3cc(Cl)ccc3OC)c12	4.1	·	6.8%	·	·	·
COc1ccc(CN2C(=O)C(CC(C)C)Nc3ncnc(N4CCOCC4)c32)cc1 (stereo not drawn)	10.6	?	-2.3%	20.5%	0.4%	?
Cc1cccc(NC(=O)CN2C(=O)S/C(=C\c3cc(C)n(C)c3C)C2=O)c1	-62.5*	16.3%	?	?	17.4%	?
Cc1ccc(S(=O)(=O)N2CCC(C(=O)O)CC2)cc1	-12.7	48.1%	-5.3%	9.2%	0.7%	-1.4%
Fc1ccccc1N1CC(c2ccccc2)C(c2cccs2)=N1 (stereo not drawn)	?	11.7µM*	-18.0%	?	-21.5%	·
Oc1ccc(N2CCN(Cc3cc4c(cc3Br)OCCO4)CC2)cc1	-22.7	13.1µM*	-24.4%	5.6%	-1.4%	11.7µM*
COc1ccc(C(=O)N2CCCC(N3CCN(c4ccccc4F)CC3)C2)c(OC)n1 (stereo not drawn)	-27.5	13.1µM*	?	?	0.5%	-2.6%
Cc1ccc(NC(=O)CSc2nn(-c3ccc(Cl)cc3)c(=S)s2)cc1S(=O)(=O)N(C)C	-82.6*	?	-4.6%	12.6µM*	-6.5%	?
Cc1cccc(NC(=O)CNC(=O)c2ccc(S(=O)(=O)NCc3ccco3)cc2)c1C	-26.2	·	·	·	·	·
CCC1Oc2ccc(C)cc2N(CC(=O)N2CCOCC2)C1=O (stereo not drawn)	5.6	?	8.5%	15.1%	-1.4%	1.6%
Brc1c(-c2ccccc2)nc2n1Cc1ccccc1-2	-83.9*	180.3%	-1.7%	?	-0.3%	162.1%
COc1cccc(-c2nnc(SCC(=O)NCc3ccc4c(c3)OCO4)n2Cc2ccco2)c1	-3.1	6.57µM*	44.7µM*	-5.8%	5.9%	·
COc1cc2c(cc1OC)C1(Nc3c-2c(C)nn3-c2ccccc2)C(=O)Nc2ccccc21 (stereo not drawn)	-21.1	1.47µM*	-13.7%	-26.5%	8.7%	·
CCCCc1ccc(/C(C)=N/Nc2cc(N3CCOCC3)nc(C)n2)cc1	-24.6	0.8%	13.3%	?	-8.8%	?
SMILES	HCMV antiviral	Pf growth 96h	Sm TGR inh	HCV inhibitor	SARS PLP yeast	Pf growth 48h
Cc1cc(Nc2ccccc2)nn1C(=O)c1ccccc1	-23.1	9.28µM*	-0.2%[11.4 µM]	?	-29.2%	·
COc1cccc(C(=O)Nc2cccc(-c3ccc(N4CCOCC4)nn3)c2)c1OC	124.2	0.0%	-11.9%	?	0.2%	?
O=C(NC(=S)N1CCOCC1)c1cc2ccccc2o1	-4.7	6.0%	0.0%	20.9%	0.3%	29.1%
COc1ccc(CCNC(=O)CSc2nnc3c(n2)[nH]c2ccc(F)cc23)cc1OC	-23.6	3.1%	0.1%	8.6%	7.6%	-14.1%
Cc1cc(N2CCN(C)CC2)nc2ccc(NC(=O)c3ccc4c(c3)OCO4)cc12	-21.6	·	-12.9%	10µM*	-7.6%	9.28µM*
NC(=O)c1ccc(NC(=O)COC(=O)CC2Sc3ccccc3NC2=O)cc1 (stereo not drawn)	9.7	9.4%	-0.2%	14.6%	0.0%	71.0%
CCCCNC(=S)N/N=C/c1ccc(C#N)cc1	?	9.28µM*	6.0%	-17.9%	1.7%	-27.8%
Cn1c(=O)c2c(ncn2CC(=O)Nc2nc(-c3ccccc3Cl)cs2)n(C)c1=O	-60.1*	-11.4%	5.2%	?	0.1%	7.2%
CCC(C)(C)NC(=O)C(c1ccc(C)cc1)N(Cc1cccs1)C(=O)c1ccc2c(c1)OCCO2 (stereo not drawn)	-21.0	11.7µM*	-1.0%	-18.5%	-6.8%	?
Cc1cc(NC(=O)COC(=O)COc2cccc3c2OC(C)(C)C3)no1	14.9	61.7%	15.2%	23.3%	-7.2%	7.8%
O=C(Nc1ccc([N+](=O)[O-])cc1)Nc1nc(-c2ccc(Cl)s2)cs1	-99.9*	?	-14.3%	?	-15.6%	1.85µM*
COc1cccc(-c2nn(C)c3sc(C(=O)NCc4cc(OC)ccc4OC)cc23)c1	-24.5	·	6.9%	·	·	·
COCCN1Cc2cc3cc(C)ccc3nc2SC1=Nc1ccc(OC)cc1	-19.1	-21.8%	-19.3%[57.1 µM]	-19.9%	-2.0%	?
COC(=O)c1c(N)n(-c2ccc(N3CCOCC3)cc2)c2nc3ccccc3nc12	·	·	-0.1%[11.4 µM]	·	2.3%	·
CCn1c2ccccc2c2cc(NC(=O)CC(C)=O)ccc21	-3.6	-25.9%	-13.9%	12.6µM*	-13.4%	-6.0%
CCc1noc(C)c1C(=O)Nc1nc(-c2ccc(Cl)cc2Cl)cs1	-37.0	46.6%	-9.1%	10µM*	-5.8%	-20.0%
CCS(=O)(=O)N1CCC(C(=O)Oc2ccc(C)c(C)c2)CC1	-17.0	55.7%	0.4%	5.6%	2.8%	5.3%
